Source: PubChem BioAssay
The list is not random: actives were taken first. Their share in the collection is about 2.9%.
ZTA DNA inh: blocks Epstein-Barr virus ZTA, an EBNA-1 counter-screen; ZTA-DNA binding, fluorescence polarization; inhibition, % at 11 µM; 320,000 compounds, 0.15% hits; AID 2234; in the data active = inhibition above about 33%
Target sequence (P03206 whole entry, looked up): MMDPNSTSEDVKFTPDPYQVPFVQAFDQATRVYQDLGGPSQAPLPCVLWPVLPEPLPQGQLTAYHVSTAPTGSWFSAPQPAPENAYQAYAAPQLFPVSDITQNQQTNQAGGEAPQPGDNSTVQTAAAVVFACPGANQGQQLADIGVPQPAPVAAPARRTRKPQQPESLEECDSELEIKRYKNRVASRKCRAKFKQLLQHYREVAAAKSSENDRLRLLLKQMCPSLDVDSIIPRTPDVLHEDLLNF
EBNA-1 inh: blocks EBNA-1 binding to DNA | inhibition, % at 14.8 µM | AID 1950 | 300,000 compounds, 0.34% hits | EBNA-1 DNA binding, fluorescence polarization; in the data active = inhibition above about 28%
PAFAH1B3 FP inh: blocks human PAF acetylhydrolase 1B catalytic subunit 3; Q15102; recombinant PAFAH1B3, FP-rhodamine probe, fluorescence polarization; inhibition, % at 3.39 µM; 340,000 compounds, 0.28% hits; AID 492972;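 active = inhibition above the screen-wide average of all tested compounds plus 3 SD, cut at about 25% in these data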;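 note: 0% = enzyme with DMSO only and 100% = wells lacking PAFAH1B3 protein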
Target sequence (Q15102 whole entry, looked up): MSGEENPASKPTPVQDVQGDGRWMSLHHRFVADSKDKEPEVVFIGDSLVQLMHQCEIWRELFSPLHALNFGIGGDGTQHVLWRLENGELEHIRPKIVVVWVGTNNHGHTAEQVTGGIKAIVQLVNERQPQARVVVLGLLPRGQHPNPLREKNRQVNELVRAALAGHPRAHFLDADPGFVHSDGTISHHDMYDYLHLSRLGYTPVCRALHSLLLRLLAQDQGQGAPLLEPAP
PAFAH2 inh: inhibitors of human PAFAH2. inhibition, % at 3.39 µM. 340,000 compounds, 0.99% hits. recombinant PAFAH2, FP-rhodamine activity probe, fluorescence polarization. Q99487;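 active = inhibition above the mean over all tested compounds plus 3 SD, cut at about 30% in these data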;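 note: inhibitors block probe labeling of enzyme so polarization drops; 0% = enzyme with DMSO and 100% = wells lacking PAFAH2 protein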
rCAG RNA binder: molecules binding r(CAG) RNA repeats; r(CAG) RNA repeat, TO-PRO-1 dye displacement fluorescence; inhibition, % at 3 µM; 370,000 compounds, 1.3% hits;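 active = inhibition above the plate cutoff, the mean of all test compounds on that plate plus 3 SD, cut at about 35% in these data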;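 note: 0% = DMSO alone and 100% = 100 µM mitoxantrone as full dye displacement; higher means more dye released from RNA so lower well fluorescence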
PAFAH1B2 inh: inhibitors of human PAFAH1B2 | P68402 | recombinant PAFAH1B2, FP-rhodamine activity probe, fluorescence polarization | inhibition, % at 3.39 µM | 340,000 compounds, 1.2% hits | AID 492953;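 active = inhibition above the mean of all tested compounds plus 3 SD, cut at about 24% in these data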;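 note: 0% = enzyme with DMSO and 100% = wells lacking PAFAH1B2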
Target sequence (P68402 whole entry, looked up): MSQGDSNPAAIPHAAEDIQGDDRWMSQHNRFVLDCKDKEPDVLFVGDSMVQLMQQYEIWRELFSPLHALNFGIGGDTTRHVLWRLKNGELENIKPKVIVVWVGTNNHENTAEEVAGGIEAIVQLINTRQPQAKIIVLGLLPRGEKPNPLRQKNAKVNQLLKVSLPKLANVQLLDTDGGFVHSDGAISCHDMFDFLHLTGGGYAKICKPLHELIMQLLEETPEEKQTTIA
PAFAH2 confirm: PAFAH2 (human) inhibition, confirmed; shares compounds with PAFAH2 inh; recombinant PAFAH2, FP-rhodamine activity probe, fluorescence polarization; inhibition, % at 3.39 µM; 2,300 compounds, 65% hits;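 active = mean inhibition over three repeats above a set limit taken from the earlier primary screen, cut at about 30% in these data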;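 note: inhibitor blocks binding of rhodamine activity probe so polarization falls; 0% = enzyme with DMSO and 100% = wells lacking PAFAH2 protein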
* marks the source's active call; other numbers are inactive results; i = inactive; · = no result shown; + = active, no number.

SMILES | ZTA DNA inh | EBNA-1 inh | PAFAH1B3 FP inh | PAFAH2 inh | rCAG RNA binder | PAFAH1B2 inh | PAFAH2 confirm
CC(=O)c1ccc(NC(=O)COC(=O)CC2CC3CCC2C3)cc1 (stereo unspecified) | · | · | 12.1 | 33.6* | -1.5 | 9.4 | 14.3
CC(NCc1cccc(OCc2ccccc2)c1)C(O)c1ccccc1 (stereo unspecified) | -7.1 | 3.5 | -1.4 | -1.3 | -1.6 | 5.0 | ·
CCOC(=O)c1c(C)n(-c2ccc(C)cc2)c2c(C(C(C)=O)C(=O)O)c(Br)c(O)c(O)c12 (stereo unspecified) | -14.8 | -0.4 | -5.3 | 81.0* | 11.0 | -3.1 | 75.5*
O=C(CCc1ccccc1)N[C@H]1[C@H](OC(=O)c2ccco2)CCC[C@@]12C(=O)N(Cc1ccccc1)c1ccccc12 | · | · | · | · | 5.3 | · | ·
Cc1nn(Cc2ccccc2)c(Cl)c1/C=C/C(=O)OCC(=O)NC(C)C(C)C (stereo unspecified) | -18.1 | -4.7 | 0.0 | 67.3* | -7.3 | 7.4 | 64.1*
O=C1Nc2ccccc2/C1=N\N=C\c1ccc(O)c(O)c1 | 0.2 | -0.4 | 20.8 | 45.8* | 32.5 | 11.8 | 17.7
CC(C)(C)NC(=O)COC(=O)c1ccccc1C(=O)c1ccccc1 | -12.4 | -2.5 | 10.9 | 69.2* | -7.2 | 4.1 | 55.7*
Cc1noc(NS(=O)(=O)c2ccc(NC(=O)CSc3ncccn3)cc2)c1C | 3.5 | 5.0 | 3.1 | -0.7 | 0.9 | -2.4 | ·
O=C(COC(=O)/C=C/c1cccs1)Nc1ccc(Cl)cc1F | · | · | -1.0 | 52.0* | -0.5 | 4.2 | 58.0*
CC(C)(C)c1ccc(S(=O)(=O)N2CCC(C(=O)NCCC3=CCCCC3)CC2)cc1 | · | · | · | · | 2.2 | · | ·
O=C(COC(=O)CC1CCCC1)Nc1ccc(Br)cc1F | · | · | -2.1 | 46.6* | -2.6 | -1.3 | 41.3*
CC(=O)c1ccc(NC(=O)c2ccc(CNc3c(N4CCOCC4)c(=O)c3=O)cc2)cc1 | -9.9 | -17.7 | 10.0 | 70.4* | 8.2 | 0.9 | 62.7*
O=C(Nc1cccc(S(=O)(=O)N2CCCCC2)c1)c1ccc2ncsc2c1 | -20.0 | -6.1 | -3.5 | -5.6 | 8.0 | -6.5 | ·
COc1ccc(/C=C2\N=C(c3c(-c4ccccc4)noc3C)OC2=O)cc1OC | 12.5 | 5.3 | 7.4 | 33.5* | 20.9 | 1.3 | 14.1
COc1ccc(-c2nc3ccccc3s2)cc1NC(C)=O | 9.0 | 8.7 | 18.8 | 41.2* | 1.8 | 0.8 | 2.8
C[C@H]1COC(=O)[C@@H](Cc2ccc(F)cc2)C/C=C\C[C@H](CC(=O)N(CCO)Cc2ccccc2)C(=O)N1 | · | · | 7.6 | 3.0 | -2.4 | 18.5 | ·
O=C(COC(=O)c1cccs1)Nc1cccc(S(=O)(=O)N2CCCCC2)c1 | · | · | 18.5 | 68.8* | 3.4 | -6.3 | 63.5*
COc1ccc(/C=N/NC(=O)c2ccc(C)cc2)cc1CN1CCN(c2ccc(F)cc2)CC1 | -9.3 | -3.3 | 1.8 | -7.7 | · | 3.4 | ·
Cc1ccc(-n2nc(C(=O)O)cc2-c2ccccc2)cc1 | -6.3 | -3.7 | 5.6 | 5.0 | 3.3 | 18.6 | ·
COC(=O)[C@]1(CNS(=O)(=O)c2ccc(F)cc2)CC(=O)N(C)[C@@H]1c1ccccc1 | · | · | · | · | 0.3 | · | ·
CSc1ncccc1C(=O)OCC(=O)NC1CCCC1 | -1.6 | · | -2.9 | 14.6 | -0.7 | 3.6 | ·
N/C(CC(=O)Nc1ccc(F)c(Cl)c1)=N\OC(=O)c1cccs1 | -20.2 | -11.4 | -1.0 | 47.5* | -0.4 | 10.2 | 36.1*
CC(C)CNC(=O)COC(=O)c1n[nH]c2ccccc12 | 14.3 | 0.6 | 7.2 | 55.6* | -1.1 | 3.8 | 38.7*
CCOc1ncccc1C(=O)OCC(=O)NCc1cccs1 | · | · | 5.8 | 39.5* | 2.0 | 3.3 | 27.0
CCc1cc(=O)[nH]c(SCc2cccc3ccccc23)n1 | -8.6 | 1.2 | 4.9 | 61.5* | · | 6.7 | 51.4*
SMILES | ZTA DNA inh | EBNA-1 inh | PAFAH1B3 FP inh | PAFAH2 inh | rCAG RNA binder | PAFAH1B2 inh | PAFAH2 confirm
CCSc1nnc(NC(=O)CSc2c(Cl)cccc2Cl)s1 | -2.9 | -1.4 | 1.6 | 50.5* | 4.7 | 7.1 | 41.6*
COc1ccc(C(=O)OCC(=O)NC2CC2)cc1S(=O)(=O)N1CCOCC1 | -6.3 | -1.8 | 6.8 | 51.7* | 1.0 | 3.6 | 38.7*
Cc1nn(-c2cccc(Cl)c2)c2c1C(c1cccnc1)C(C#N)=C(N)O2 (stereo unspecified) | -13.8 | -20.5 | -1.2 | 7.2 | 20.4 | -1.8 | ·
Cc1ccc(OC(=O)CCC(=O)Nc2ccc(S(=O)(=O)Nc3cc(C)on3)cc2)cc1 | -17.1 | 0.4 | 1.2 | 3.9 | -0.5 | 5.7 | ·
Cc1ccc(C(=O)OCC(=O)Nc2cccc(S(=O)(=O)N3CCCCC3)c2)o1 | -14.4 | · | 0.7 | 41.6* | 2.4 | 2.8 | 26.5
Nc1nnc(CC(=O)N/N=C/c2ccc(-c3ccc(Cl)cc3Cl)o2)s1 | 30.8 | 27.4 | -12.7 | 49.7* | 18.8 | -0.7 | 31.3*
CC(C)CNC(=O)COC(=O)c1ccc(F)cc1Cl | 4.1 | -7.8 | -2.9 | 35.4* | -2.0 | 4.3 | 18.8
Cc1ccc(C(=O)NCc2ccc3c(c2)OCO3)c(Cl)c1 | · | · | · | · | -0.3 | · | ·
COc1cc(/C=C/C(=O)OCC(=O)NCCC2=CCCCC2)cc(OC)c1OC | · | · | -4.1 | 33.3* | -1.0 | 3.5 | 10.0
O=C(COC(=O)c1cccnc1Cl)NCc1cccs1 | 12.1 | 1.8 | -5.2 | 1.5 | -2.5 | 5.1 | ·
CC(=O)c1cccc(NC(=O)COC(=O)C2=COCCO2)c1 | 9.4 | 4.5 | 2.0 | 44.4* | -1.0 | 1.0 | 38.5*
COc1ccc(S(=O)(=O)Nc2nc3ccccc3nc2Nc2cccc(C(=O)O)c2)cc1 | -15.3 | -3.6 | 12.6 | 10.4 | 30.6 | 0.8 | ·
COc1ccc(OC)c(/C=C2\S/C(=N/NC(=O)c3ccc4ccccc4c3)NC2=O)c1 | 7.3 | 5.8 | 13.2 | 25.1 | 16.2 | 11.6 | ·
CC(C)CN1C(=O)[C@]2(CC(=O)N(C)C2c2ccccc2)c2cc(-n3cc(CN(C)C)nn3)ccc21 (stereo partly specified) | · | · | · | · | -1.7 | · | ·
Cc1cc(C)cc(NC(=O)COC(=O)c2cccc(S(=O)(=O)N3CCCCC3)c2)c1 | -19.8 | · | 6.4 | 65.3* | 3.2 | -4.4 | 51.6*
CCn1c(SCC(=O)c2ccc(O)c(O)c2)nnc1-c1ccccc1OC | -18.0 | -13.5 | 12.4 | 42.3* | 11.3 | 5.5 | 25.7
CC1(c2nnnn2C2CCCCC2)CCCC(=O)N1CCc1ccc(O)cc1 (stereo unspecified) | · | · | · | · | 6.1 | · | ·
Cc1ccsc1C(=O)OCC(=O)NC1CCCCC1C (stereo unspecified) | -2.9 | · | 12.3 | 85.7* | 0.7 | 10.5 | 82.3*
CCC(C(=O)NC1CCCC1)n1c(C2CCCC2)nc2ccccc21 (stereo unspecified) | · | · | · | · | 1.9 | · | ·
O=C(COC(=O)c1ccccc1)NC12CC3CC(CC(C3)C1)C2 | 1.4 | · | 2.1 | 79.5* | 3.1 | 2.9 | 88.6*
CC(=O)Nc1ccc(NC(=O)CC(C)n2ccnc2)cc1 (stereo unspecified) | 3.3 | 3.4 | -3.0 | + | -1.5 | 0.2 | 4.8
Nc1cc(Cl)ccc1C(=O)OCC(=O)NC1CCCCCCC1 | -8.1 | · | 0.2 | 47.4* | 0.4 | 0.9 | 41.5*
CCCCNC(=O)COC(=O)c1ccc(NC(C)=O)cc1 | -19.6 | -15.6 | 8.0 | 69.8* | -0.3 | 5.2 | 53.8*
O=C(COC(=O)c1ccc([N+](=O)[O-])o1)Nc1cccc(S(=O)(=O)N2CCCCC2)c1 | -5.7 | -6.8 | 2.2 | 11.4 | 5.4 | 0.7 | ·
